Experimental findings from PubChem BioAssay AID588453 (National Center for Advancing Translational Sciences (NCATS), 2011) are described below.

In all, about 390,000 compounds went through this assay and about 4,000 (1%) were called active. Roughly 4% stayed inconclusive and do not appear here. The call rests on the fitted dose curve; in most records, active means well fitted inhibition curve with a large enough effect; inconclusive means small, poorly fitted or top-dose-only effect; inactive means no such curve, though single readings can be large or run the other way. The full list was thinned out, with actives kept by preference.
On the % scale 0 is the no-effect control and ±100 the full control effect; potency means the concentration at half of the fitted maximal effect.

For the assay, the target named is Thioredoxin reductase 1, cytoplasmic (Rattus norvegicus) (UniProt O89049). Nature of the assay: qHTS Assay for Inhibitors of Mammalian Selenoprotein Thioredoxin Reductase 1 (TrxR1): qHTS. Further: nearly all actives have a fitted effect of over 65% in size. The following applies: recombinant rTrxR1, NADPH fluorescence consumption, selenite substrate; series mostly up to 114 µM; activity change, negative = inhibition: at the top concentration. The source says: The selenoprotein thioredoxin reductase (TrxR; EC 1.8.1.9) is a FAD containing homodimeric pyridine nucleotide-disulfide oxidoreductase with many cellular roles. Together with NADPH and its prime substrate thioredoxin (Trx), the enzyme forms the core of the Trx system. The mammalian Trx system exerts a wide spectrum of functions including redox regulation, antioxidant defense, regulation of transcription factors as well as support of cell growth and replication. Many of these functions involve the reduction of Trx, which may subsequently reduce a number of different substrates including ribonucleotide reductase, peroxiredoxins or NFkB. Mammalian TrxR itself also has a broad substrate specificity, reducing both protein and non-protein substrates, including low molecular weight compounds such as dehydroascorbate, lipoic acid, ubiquinone, and juglone. In addition, several drugs in clinical use for anticancer treatment are indeed known to target TrxR1.
Thioredoxin reductase 1, cytoplasmic (Rattus norvegicus), sequence (O89049 whole entry, looked up): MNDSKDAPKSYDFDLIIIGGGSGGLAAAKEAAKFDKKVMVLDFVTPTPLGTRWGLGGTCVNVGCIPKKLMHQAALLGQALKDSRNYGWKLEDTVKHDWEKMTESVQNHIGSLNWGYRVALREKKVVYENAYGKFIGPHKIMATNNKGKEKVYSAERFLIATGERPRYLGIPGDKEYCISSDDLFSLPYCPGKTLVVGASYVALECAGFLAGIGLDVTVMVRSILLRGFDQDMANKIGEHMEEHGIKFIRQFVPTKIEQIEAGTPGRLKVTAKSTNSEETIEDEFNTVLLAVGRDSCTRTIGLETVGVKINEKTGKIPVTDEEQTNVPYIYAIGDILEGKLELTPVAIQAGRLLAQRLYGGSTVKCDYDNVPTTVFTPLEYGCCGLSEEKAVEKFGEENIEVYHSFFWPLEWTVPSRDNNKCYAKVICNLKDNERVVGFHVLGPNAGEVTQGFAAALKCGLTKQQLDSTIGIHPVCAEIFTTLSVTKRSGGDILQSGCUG
This BioAssay is a validation of an NADPH fluorescence-based, dual-purpose qHTS rTrxR1 assay designed to find potential inhibitors and substrates of rTrxR1. For this particular BioAssay, actives are potential inhibitors. See related BioAssay for substrate data deposition.
NIH Molecular Libraries Probe Production Network [MLPCN]
NIH Chemical Genomics Center [NCGC]
Assay Provider: Elias Arner, Karolinska Institute
Assay protocol: 2 uL of reagents (buffer in column 4 as negative control and 90 nM rTrxR1 in columns 1-3 and 5-48) were dispensed into Greiner black solid-bottom 1,536-well assay plates, followed by 1 uL of NADPH (400 uM final concentration) to each well. The plates were centrifuged at 1000 rpm for 15 seconds and subsequently incubated for 5 min at room temperature (~22 deg C) to allow for rTrxR1 reduction. Compounds (23 nL) were then transferred via Kalypsys pin tool equipped with 1536-pin array (10 nL slotted pins, V&P Scientific, San Diego, CA). In addition, a duplicate 2-fold serial dilution of the control compounds auranofin, a known gold-based TrxR1 inhibitor, and juglone (5-hydroxy-1,4-naphthoquinone), a natural TrxR1 substrate, were pin-transferred to columns 2 and 3, respectively. After incubation for 15 min at room temperature (~22 deg C), 1 uL of selenite (400 uM final concentration) were dispensed to each well. The plate was immediately transferred to a ViewLux high-throughput CCD imager (PerkinElmer), wherein kinetic measurements of NADPH fluorescence (Ex 340 nm, Em 450 nm) were acquired (8 minute kinetic read, see Table 1). Read 1 was utilized to assess the capacity of a compound to serve as an rTrxR1 substrate, i.e. a decrease in NADPH fluorescence compared to the no-compound background is an indication of a substrate behavior for that particular compound. For inhibitory activity of a compound, delta values, computed as the difference in fluorescence intensity between the first and last reads of an 8-minute time kinetic window, were used. All reagents were diluted in an assay buffer consisting of 50 mM Tris-HCl, pH 7.5, 2 mM EDTA, and 0.01% Tween-20.
Throughout the screen, reagent bottle and all liquid lines were made light-tight to minimize reagent degradation. All screening operations were performed on a fully integrated robotic system (Kalypsys, San Diego, CA) containing one RX-130 and two RX-90 anthropomorphic robotic arms (Staubli, Duncan, SC). Library plates were screened starting from the lowest and proceeding to the highest concentration, and a 'double-pinning' step of the highest concentration was required to access higher concentrations of compounds. Vehicle-only plates, with DMSO being pin-transferred to the columns 5-48, were inserted uniformly at the beginning and the end of each library in order to monitor and record any shifts in the background, which can be affected by reagent dispensers or loss in enzyme activity over time. […]
(In general: In qHTS, concentration-response curves come from the screen itself.)
Turning to `O=C1Oc2ccccc2C(=O)/C1=C/c1ccccc1O`, the Potency is 11.2 µM (active).

Regarding `CC1CC2C3CCC4=CC(=O)C=C[C@]4(C)[C@@]3(F)[C@@H](O)C[C@]2(C)[C@@]1(O)C(=O)CO` (stereo not given in full), the “activity change, negative = inhibition” value was -3.45% [at 57.1 µM] (inactive).

As for `O=c1c(NCc2cccs2)nccn1-c1ccccc1`, the “activity change, negative = inhibition” value was 14.5% [at 57.1 µM] (inactive).

`COCc1ccc(C(=O)N2CCc3c([nH]c4ccccc34)C2c2ccccn2)s1` (stereo not given): the “activity change, negative = inhibition” value is 29.7% [at 57.1 µM] (inactive).

As for `CN(C)c1nc(N)nc(CSc2ccccn2)n1`, the “activity change, negative = inhibition” value was 10.2% (inactive).

On to `COc1cc(CNC(=O)c2cc3n(n2)CCCN(Cc2cccc(F)c2)C3=O)cc(OC)c1OC`, for which the “activity change, negative = inhibition” value was 10.6% [at 57.1 µM] (inactive).

For the compound `CC1CCN(S(=O)(=O)c2ccc3c(c2)N(CC(=O)NCCc2ccccc2)C(=O)CO3)CC1`, the “activity change, negative = inhibition” value is 20.4% (inactive).

For the compound `COc1ccc(-n2c(SCC(=O)Nc3ccc(Cl)c(C)c3)nc3n[nH]c(C)c3c2=N)cc1`, the “activity change, negative = inhibition” value is 9.9% [at 57.1 µM] (inactive).

As to `O=C(NCc1ccc(F)cc1)c1ccc(Cn2c(SCc3ccc(F)cc3)nc3cccnc32)cc1`, the “activity change, negative = inhibition” value was 16.5% (inactive).

For the compound `Cn1c(SCC(=O)Nc2ccc(N3CCOCC3)cc2)nnc1C(F)(F)F`, the “activity change, negative = inhibition” value is 15.9% (inactive).

As for `O=S(=O)(Nc1ccc2nc(-c3cccc(Cl)c3)oc2c1)c1ccccc1`, the “activity change, negative = inhibition” value is 26.9% (inactive).

For `CCn1c(/C=C/c2ccc([N+](=O)[O-])o2)nc2ccccc2c1=O`, the Potency is 3.16 µM (active).

In the case of `CC(C)c1ccc(S(=O)(=O)Nc2ccc(O)c(Sc3nc4ccccc4s3)c2)cc1`, the “activity change, negative = inhibition” value is -12.7% (inactive).

For the compound `O=C(CSc1nnc(CNC(=O)c2ccccc2)n1-c1ccc(F)cc1)Nc1ccccc1F`, the “activity change, negative = inhibition” value is 27.2% (inactive).

With `OCCNc1ncnc2oc(-c3ccco3)c(-c3ccco3)c12`, the Potency is 50.1 µM (active).

Turning to `O=C(/C=C/Sc1ncn[nH]1)c1ccc(Cl)cc1`, the Potency was 0.447 µM (active).

For the compound `C=CC(=O)Nc1ccc(Nc2ccnc(Nc3ccc(N4CCN(C)CC4)cc3)n2)cc1`, the Potency was 12.6 µM (active).

For `O=C(NCCc1ccccc1)c1ccc2c(c1)N(Cc1ccccc1)C(=O)c1ccccc1S2(=O)=O`, the “activity change, negative = inhibition” value is 23.8% (inactive).

With `N#Cc1cccc(CN2CCC(=O)N(CCO)CC2)c1`, the “activity change, negative = inhibition” value was 11.3% (inactive).

With `Cc1ccc(Cn2c(C)nc3c(c2=O)c2nc4ccccc4nc2n3Cc2ccco2)cc1`, the Potency was 10 µM (active).

For the compound `Cc1ccc(C(=O)CC2(O)C(=O)N(CCc3ccccc3)c3ccc(Br)cc32)cc1` (stereo not given), the Potency result is “inactive”.

Take `COC(=O)c1c(NC(=O)CCCOc2ccccc2)sc2c1CCC(C)C2` (stereo not given): the “activity change, negative = inhibition” value is 14.9% (inactive).

With `Cc1ccc(-c2nc(CS(=O)(=O)CC(=O)NCc3ccccc3Cl)c(C)o2)cc1`, the “activity change, negative = inhibition” value is -6.56% (inactive).

`Cc1cccc(-n2ncc(C(=O)N3CCN(c4ccc(Cl)cc4)CC3)c2C2CCN(C(=O)OC(C)(C)C)CC2)c1`: the “activity change, negative = inhibition” value is 5.36% (inactive).

In the case of `O=C(COc1ccccc1C(=O)Nc1ccccc1)Nc1cccc(F)c1`, the “activity change, negative = inhibition” value is 21.1% (inactive).

Turning to `CCOC(=O)C1CCN(c2csc3ccc(C)cc3c2=O)CC1`, the activity change, negative = inhibition is -0.301% [at 57.1 µM] (inactive).

For `CC(C)Oc1ccc(/C=C(\NC(=O)/C=C/c2ccco2)C(=O)NCCc2nc3ccccc3[nH]2)cc1`, the Potency is 17.8 µM (active).

Consider `Cc1cccc(-c2nnc(SCC(=O)N3CCCc4ccccc43)o2)c1`, for which the “activity change, negative = inhibition” value was -0.491% (inactive).

`Cc1ccc(-c2cc(C(=O)NN)n[nH]2)o1`: the “activity change, negative = inhibition” value is 5.28% [at 57.1 µM] (inactive).

As for `O=C(Nc1nc2ccc(F)cc2s1)c1nc(SCc2ccccc2F)ncc1Cl`, the “activity change, negative = inhibition” value was 17.6% (inactive).

On to `COc1ccc(-n2c(SC)nc(O)cc2=O)cc1`, for which the “activity change, negative = inhibition” value is 8.9% (inactive).

`Cc1cccc(Oc2c([N+](=O)[O-])c(=O)n(C)c3ccccc23)c1`: the Potency was 3.16 µM (active).

`CCC1(C)CC(=O)c2c(ccc3oc(C(=O)Nc4ccc(C(C)=O)cc4)c(C)c23)O1` (stereo not given): the “activity change, negative = inhibition” value is 6.3% (inactive).

For the compound `COc1ccc(-c2nc(CS(=O)CC(=O)N3CCc4ccccc4C3)c(C)o2)cc1` (stereo not given), the Potency is 7.94 µM (active).

`O=C1O/C(=C\c2ccc(O)cc2)C(O)=C1c1ccc(O)cc1`: the “activity change, negative = inhibition” value was 0.176% (inactive).

Regarding `CCOc1ccc(N2C(=O)/C(=C/c3ccc(C)o3)N(C)C2=S)cc1`, the Potency was 31.6 µM (active).

Take `COc1cccc(-c2n[nH]c3c2C(c2cccc(O)c2)N(C)C3=O)c1` (stereo not given): the “activity change, negative = inhibition” value was 15.4% (inactive).

In the case of `COc1cccc(-c2nc(CS(=O)(=O)CC(=O)N3CCN(c4cc(C)ccc4C)CC3)c(C)o2)c1`, the “activity change, negative = inhibition” value was -6.98% (inactive).

Take `CC(C)[C@@H](NC(=O)OC(C)(C)C)C(=O)NCC1CCC(C(=O)N[C@@H](Cc2ccccc2)C(=O)O)CC1` (stereo not given in full): the “activity change, negative = inhibition” value was 17.4% [at 57.1 µM] (inactive).

With `Clc1cccc(-c2nc3nc4ccccc4nc3n2Cc2ccco2)c1`, the Potency is 7.94 µM (active).

As to `CN(N=O)c1ccc(C=C2c3ccccc3-c3ccccc32)cc1`, the “activity change, negative = inhibition” value is 11.1% (inactive).

As for `COc1ccc(NC(=O)c2ccc3nc(CCc4ccccc4)oc3c2)c(OC)c1`, the Potency entry is “inactive”.

Regarding `Cc1cc(C)nc(S/C=C/C(=O)c2ccccc2)n1`, the Potency is 1 µM (active).

`CCn1c(SCC(=O)NCc2ccco2)nnc1-c1ccc(N)cc1`: the “activity change, negative = inhibition” value is 9.16% [at 57.1 µM] (inactive).

`COc1ccc(NS(=O)(=O)c2cc3c4c(c2)CC(=O)N4CCC3)cc1Cl`: the “activity change, negative = inhibition” value was 18.3% [at 57.1 µM] (inactive).

Take `COC(=O)c1cc(NC(=O)CCc2c(C)nc3c4c(C)cc(C)nc4nn3c2C)cc(C(=O)OC)c1`: the “activity change, negative = inhibition” value was 11.9% (inactive).

`O=C(CSc1nc2ccccc2nc1Cc1ccccc1)N1CCCCC1`: the “activity change, negative = inhibition” value was 2.16% [at 57.1 µM] (inactive).

Consider `CSc1nnc(NC(=O)c2nc(S(=O)(=O)Cc3ccc(C)cc3)ncc2Cl)s1`, for which the Potency was 15.8 µM (active).

`O=C(Cn1cc(SCc2cccc(Cl)c2)c2ccccc21)N1CCCCC1`: the “activity change, negative = inhibition” value is 17% (inactive).

`CCOC(=O)c1cc2c(=O)n3ccccc3nc2n(CC2CCCO2)c1=NC(=O)c1ccc(C(C)(C)C)cc1` (stereo not given): the “activity change, negative = inhibition” value is 6.69% (inactive).

Regarding `O=C(NCc1cccnc1)C(=O)NCC(c1cccnc1)N1CCN(c2ccccc2)CC1` (stereo not given), the “activity change, negative = inhibition” value was 0.912% (inactive).

Turning to `Cc1ccc2ncc(C(=O)Nc3ccc(OC(F)(F)F)cc3)c(=O)n2c1`, the “activity change, negative = inhibition” value was 2.86% (inactive).

With `CCn1c(C)c(C)c2cc(C(=O)NCCc3cc(OC)ccc3OC)ccc21`, the “activity change, negative = inhibition” value is 18.4% [at 57.1 µM] (inactive).

With `COc1cccc(CNC(=O)Cc2csc3nc(-c4ccccc4)cn23)c1`, the “activity change, negative = inhibition” value is 18.4% [at 57.1 µM] (inactive).

Consider `Cc1cc(C)c2oc(C(=O)Nc3c(C(=O)Nc4ccccc4)oc4ccccc34)cc(=O)c2c1`, for which the “activity change, negative = inhibition” value was 29% (inactive).

Take `CCOc1ccccc1CNC(=O)c1ccc(-n2c(C)cc3c2CCC(C)C3)cc1` (stereo not given): the “activity change, negative = inhibition” value is -7.5% (inactive).

With `CCc1ccc(NC(=O)N2CCN(C(=O)c3nsc4ccccc34)CC2)cc1`, the “activity change, negative = inhibition” value was 12.5% [at 57.1 µM] (inactive).

For `CC(C)(C)c1ccc(C(CC(=O)O)NS(=O)(=O)Cc2ccccc2)cc1` (stereo not given), the “activity change, negative = inhibition” value was 26.7% (inactive).

On to `CS(=O)c1ccc(/C=C2\C=Cc3ccccc32)cc1` (stereo not given), for which the “activity change, negative = inhibition” value is -8.61% (inactive).

On to `CCOc1ccc(N2C(=O)CC(N(CCc3ccc(OC)c(OC)c3)C(=S)Nc3ccccc3)C2=O)cc1` (stereo not given), for which the “activity change, negative = inhibition” value is -11.6% (inactive).
